About 83,000 compounds went through this panel and 20% of them were active in at least one assay; those are over-represented in the sample as a whole.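 How to read the values: 0–100, growth inhibition (40 = 60% inhibited); 0, no net growth; -100 to 0, cell death (-40 = 40% of starting cells died; -100 = all dead).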 Active and inactive are the calls of the source. The calls were made as follows: active = growth percent below 10; inactive = the rest.
Key:
Experiment in all cases: NCI-60 one-dose screen, 48 h (100 = growth as untreated, 0 = no growth, -100 = all killed)
RPMI-8226 leukemia = settings: 10 µM unless noted
OVCAR-8 ovarian = settings: 10 µM unless noted
OVCAR-5 ovarian = settings: 10 µM unless noted
OVCAR-4 ovarian = settings: 10 µM unless noted
SK-OV-3 ovarian = settings: 10 µM unless noted
IGROV1 ovarian = settings: 10 µM unless noted
OVCAR-3 ovarian = settings: 10 µM unless noted
HS 578T breast = settings: 10 µM
NCI/ADR-RES ovarian = settings: 10 µM unless noted
T-47D breast = settings: 10 µM unless noted
MDA-MB-435 melanoma = settings: 10 µM unless noted
SW-620 colon = settings: 10 µM unless noted
MCF7 breast = settings: 10 µM unless noted
HCT-116 colon = settings: 10 µM unless noted
HCC-2998 colon = settings: 10 µM unless noted
KM12 colon = settings: 10 µM unless noted
BT-549 breast = settings: 10 µM unless noted

Measured: growth

O=C1OC(c2ccc(-c3ccccc3)cc2)=C/C1=C/c1c(Cl)cccc1Cl
inactive: RPMI-8226 leukemia 84.1% | OVCAR-8 ovarian 105% | OVCAR-5 ovarian 91.7% | OVCAR-4 ovarian 89.8% | SK-OV-3 ovarian 96.7% | IGROV1 ovarian 95.4% | OVCAR-3 ovarian 97.1% | HS 578T breast 85.6% | NCI/ADR-RES ovarian 99.3% | T-47D breast 91.3% | MDA-MB-435 melanoma 104% | SW-620 colon 95.9% | MCF7 breast 76% | HCT-116 colon 63% | HCC-2998 colon 102% | KM12 colon 94.1%

CC(C)=CCC[C@H](C)c1ccc(C)c2c1OCN(CCO)C2
inactive: RPMI-8226 leukemia 83.2% | OVCAR-8 ovarian 86.3% | OVCAR-5 ovarian 83.7% | OVCAR-4 ovarian 79% | SK-OV-3 ovarian 105% | IGROV1 ovarian 66.7% | OVCAR-3 ovarian 86.1% | HS 578T breast 75.6% | NCI/ADR-RES ovarian 73.5% | T-47D breast 70% | BT-549 breast 95.8% | MDA-MB-435 melanoma 101% | SW-620 colon 100% | MCF7 breast 83.9% | HCT-116 colon 71.8% | HCC-2998 colon 84.4% | KM12 colon 103%

COc1ccc(Nc2ncnc3c2sc2nc(C)cc(C)c23)cc1
inactive: RPMI-8226 leukemia 101% | OVCAR-8 ovarian 95% | OVCAR-5 ovarian 93.1% | OVCAR-4 ovarian 95.2% | SK-OV-3 ovarian 118% | IGROV1 ovarian 99.4% | OVCAR-3 ovarian 113% | HS 578T breast 93% | NCI/ADR-RES ovarian 108% | T-47D breast 89.6% | BT-549 breast 104% | MDA-MB-435 melanoma 98.7% | SW-620 colon 108% | MCF7 breast 80.1% | HCT-116 colon 90.4% | KM12 colon 96.7%

Brc1cccc(-n2ncc3c(Nc4ccc(-c5nnc(-c6ccccc6)o5)cc4)ncnc32)c1
inactive: RPMI-8226 leukemia 117% | OVCAR-8 ovarian 97.8% | OVCAR-5 ovarian 104% | OVCAR-4 ovarian 107% | SK-OV-3 ovarian 110% | IGROV1 ovarian 112% | OVCAR-3 ovarian 99.6% | HS 578T breast 110% | NCI/ADR-RES ovarian 98.6% | BT-549 breast 101% | MDA-MB-435 melanoma 106% | SW-620 colon 99.5% | MCF7 breast 99.5% | HCT-116 colon 94.7% | HCC-2998 colon 100% | KM12 colon 102%

O=C(Nc1cccc(Cl)c1)Nc1cc(C(F)(F)F)ccc1Cl
active: RPMI-8226 leukemia -14% | SK-OV-3 ovarian 9.3% | NCI/ADR-RES ovarian 2.25% | T-47D breast 5.15% | MDA-MB-435 melanoma 8.14% | SW-620 colon -16.1% | HCT-116 colon -13.3% | KM12 colon -45.1%
inactive: OVCAR-8 ovarian 15.2% | OVCAR-5 ovarian 44.2% | OVCAR-4 ovarian 11.6% | IGROV1 ovarian 14.3% | OVCAR-3 ovarian 18.9% | BT-549 breast 25.8%

CCOc1cccc(/C=N/NC(=O)Cc2ccc(Nc3ccnc(C(F)(F)F)c3)cc2)c1O
inactive: OVCAR-8 ovarian 16.7% | OVCAR-5 ovarian 19.6% | OVCAR-4 ovarian 22% | SK-OV-3 ovarian 20% | IGROV1 ovarian 11.3% | OVCAR-3 ovarian 39.7% | NCI/ADR-RES ovarian 48% | T-47D breast 15.7% | BT-549 breast 40.7% | MDA-MB-435 melanoma 40.3% | SW-620 colon 21.5% | HCT-116 colon 20.9% | HCC-2998 colon 37.4% | KM12 colon 30.1%
active: RPMI-8226 leukemia 4.35% | MCF7 breast 5.26%

Nc1ncnc2c1N=C(c1ccc(F)cc1)CC(c1sc(Cl)nc1Cl)N2 (stereo unspecified)
inactive: RPMI-8226 leukemia 76.5% | OVCAR-8 ovarian 87.4% | OVCAR-5 ovarian 99.6% | OVCAR-4 ovarian 97.9% | SK-OV-3 ovarian 95.7% | IGROV1 ovarian 93.5% | OVCAR-3 ovarian 101% | HS 578T breast 92.5% | T-47D breast 88.3% | BT-549 breast 78% | MDA-MB-435 melanoma 102% | SW-620 colon 101% | MCF7 breast 86.6% | HCT-116 colon 91.1% | HCC-2998 colon 101% | KM12 colon 105%

O=C(C=P(c1ccccc1)(c1ccccc1)c1ccccc1)CCl
inactive: SK-OV-3 ovarian 24.6% | HS 578T breast 18.6%
active: RPMI-8226 leukemia -19.2% | OVCAR-8 ovarian -37.1% | OVCAR-5 ovarian 1.7% | OVCAR-4 ovarian -37.3% | IGROV1 ovarian -69.5% | OVCAR-3 ovarian -85.1% | NCI/ADR-RES ovarian -27% | T-47D breast -73.8% | BT-549 breast -11.3% | MDA-MB-435 melanoma -98.6% | SW-620 colon -50.7% | MCF7 breast -16.6% | HCT-116 colon -70.2% | HCC-2998 colon -21.6% | KM12 colon 1.36%

CC(=O)OC1Oc2cc(C)c(C)cc2-c2oc(=O)c(-c3cc4ccccc4oc3=O)cc21 (stereo unspecified)
inactive: OVCAR-8 ovarian 101% | OVCAR-5 ovarian 97.6% | OVCAR-4 ovarian 97.2% | SK-OV-3 ovarian 89.4% | IGROV1 ovarian 73.8% | HS 578T breast 423% | NCI/ADR-RES ovarian 94.7% | T-47D breast 91.9% | BT-549 breast 129% | MDA-MB-435 melanoma 112% | SW-620 colon 133% | MCF7 breast 108% | HCT-116 colon 81.1% | HCC-2998 colon 96.2% | KM12 colon 103%

COc1cc(/C=C/c2ccc3c(Br)cc(Br)c(O)c3n2)ccc1O
active: IGROV1 ovarian -44.8% | OVCAR-3 ovarian 1.97% | HS 578T breast 3.67% | NCI/ADR-RES ovarian 6.88% | T-47D breast 4.66% | HCT-116 colon 1.68%
inactive: OVCAR-8 ovarian 17.5% | OVCAR-5 ovarian 63.2% | OVCAR-4 ovarian 17.4% | SK-OV-3 ovarian 58.2% | MDA-MB-435 melanoma 32% | SW-620 colon 18.3% | MCF7 breast 10.2% | HCC-2998 colon 35% | KM12 colon 20.8%

C1=C\CCCCN2CC[C@H]3[C@H](CCCC/C=C\CCCN4C[C@@H](CCCCC/1)C[C@@H]3C4)C2
inactive: OVCAR-8 ovarian 77.4% | OVCAR-5 ovarian 87.6% | OVCAR-4 ovarian 74.2% | SK-OV-3 ovarian 83.9% | OVCAR-3 ovarian 49.1% | NCI/ADR-RES ovarian 77.5% | T-47D breast 71.4% | BT-549 breast 89.5% | SW-620 colon 79.8% | MCF7 breast 22.7% | HCT-116 colon 43.6% | HCC-2998 colon 22.1% | KM12 colon 58.1%
active: IGROV1 ovarian -11.3% | MDA-MB-435 melanoma -70.3%

N#Cc1c(N)n(C2OC(CO)C(O)C2O)c2ncnc(N)c12 (stereo unspecified)
active: OVCAR-8 ovarian -13.1% | OVCAR-5 ovarian -11.4% | OVCAR-4 ovarian 0.621% | SK-OV-3 ovarian -0.358% | IGROV1 ovarian -63% | OVCAR-3 ovarian -62.1% | HS 578T breast -19.2% | NCI/ADR-RES ovarian -7.81% | T-47D breast -46.2% | MDA-MB-435 melanoma -58.4% | SW-620 colon -33.3% | MCF7 breast -21.1% | HCT-116 colon 4.76% | HCC-2998 colon -35.2% | KM12 colon -3.95%

Cc1ccc2nc(CN(CCN(Cc3nc4ccc(C)cc4[nH]3)Cc3nc4ccc(C)cc4[nH]3)Cc3nc4ccc(C)cc4[nH]3)[nH]c2c1
active: OVCAR-8 ovarian -71.8% | OVCAR-5 ovarian -67.8% | OVCAR-4 ovarian -99.2% | SK-OV-3 ovarian -94.6% | IGROV1 ovarian -95.2% | OVCAR-3 ovarian -94.4% | HS 578T breast -74.1% | NCI/ADR-RES ovarian -72.5% | T-47D breast -93% | BT-549 breast -98.2% | MDA-MB-435 melanoma -92.6% | SW-620 colon -85.9% | MCF7 breast -95% | HCT-116 colon -96.3% | HCC-2998 colon -65% | KM12 colon -95.9%

CCOC(=O)C(=CNc1ccccc1Cl)C(=O)OCC
inactive: OVCAR-8 ovarian 91.4% | OVCAR-5 ovarian 100% | OVCAR-4 ovarian 91.7% | SK-OV-3 ovarian 113% | IGROV1 ovarian 91.1% | HS 578T breast 129% | NCI/ADR-RES ovarian 91.4% | T-47D breast 95% | BT-549 breast 106% | MDA-MB-435 melanoma 76.9% | SW-620 colon 98.4% | MCF7 breast 93.8% | HCT-116 colon 97.9% | HCC-2998 colon 102% | KM12 colon 105%

CC(=O)OC1Oc2ccccc2-c2oc3nc(=N)n(C)c-3cc21 (stereo unspecified)
inactive: OVCAR-8 ovarian 98.6% | OVCAR-5 ovarian 107% | OVCAR-4 ovarian 104% | SK-OV-3 ovarian 104% | IGROV1 ovarian 102% | HS 578T breast 143% | NCI/ADR-RES ovarian 96% | T-47D breast 93.6% | BT-549 breast 128% | MDA-MB-435 melanoma 122% | SW-620 colon 104% | HCT-116 colon 100% | HCC-2998 colon 102% | KM12 colon 209%

Clc1ccc2c(c1)-n1cccc1C(c1ccc3ccccc3c1)=NC2
inactive: OVCAR-8 ovarian 102% | OVCAR-5 ovarian 98.4% | OVCAR-4 ovarian 84.2% | SK-OV-3 ovarian 94.5% | IGROV1 ovarian 61.4% | OVCAR-3 ovarian 86.1% | HS 578T breast 110% | NCI/ADR-RES ovarian 77.8% | T-47D breast 76.5% | MDA-MB-435 melanoma 50.4% | SW-620 colon 88% | MCF7 breast 84.4% | HCT-116 colon 66.4% | HCC-2998 colon 87.9% | KM12 colon 71.8%

c1ccc2c(c1)cnc1ccccc12
inactive: OVCAR-8 ovarian 97.5% | OVCAR-5 ovarian 92.2% | OVCAR-4 ovarian 96.3% | SK-OV-3 ovarian 96.1% | IGROV1 ovarian 121% | HS 578T breast 100% | NCI/ADR-RES ovarian 101% | T-47D breast 96.8% | BT-549 breast 106% | MDA-MB-435 melanoma 102% | SW-620 colon 98.5% | MCF7 breast 94.3% | HCT-116 colon 100% | HCC-2998 colon 101% | KM12 colon 102%

CC(=O)[C@@]1(O)[C@H](C)C[C@H]2[C@@H]3C=C(C)C4=Cc5c(cnn5-c5ccccc5)C[C@]4(C)[C@H]3[C@@H](O)C[C@@]21C
active: IGROV1 ovarian -16.8% | OVCAR-3 ovarian 8.02% | SW-620 colon -59.9% | KM12 colon -45%
inactive: OVCAR-8 ovarian 37.3% | OVCAR-5 ovarian 40.6% | OVCAR-4 ovarian 56.5% | SK-OV-3 ovarian 38.7% | NCI/ADR-RES ovarian 27.1% | T-47D breast 44.4% | MDA-MB-435 melanoma 37.7% | MCF7 breast 15.5% | HCT-116 colon 14.4% | HCC-2998 colon 19.8%

CCc1ccc(Nc2ncnc3c2cnn3-c2cccc(Br)c2)cc1
inactive: RPMI-8226 leukemia 117% | OVCAR-8 ovarian 93.3% | OVCAR-5 ovarian 102% | OVCAR-4 ovarian 105% | SK-OV-3 ovarian 104% | IGROV1 ovarian 113% | OVCAR-3 ovarian 103% | NCI/ADR-RES ovarian 100% | BT-549 breast 95.8% | MDA-MB-435 melanoma 98% | SW-620 colon 99.6% | MCF7 breast 102% | HCT-116 colon 96.1% | HCC-2998 colon 98.1% | KM12 colon 106%

Cc1cc(O)ccc1C1=NN(c2ccc(S(N)(=O)=O)cc2)C(=O)CC1
inactive: OVCAR-8 ovarian 50.1% | OVCAR-5 ovarian 93% | OVCAR-4 ovarian 59.2% | SK-OV-3 ovarian 64.9% | HS 578T breast 18.8% | NCI/ADR-RES ovarian 22.4% | T-47D breast 45.8% | SW-620 colon 16.2% | MCF7 breast 27.7% | HCT-116 colon 23.3% | HCC-2998 colon 64% | KM12 colon 22.7%
active: IGROV1 ovarian -9.76% | MDA-MB-435 melanoma -21.1%

From PubChem BioAssay (NCI)
